Screens: PubChem, Center for Chemical Genomics, University of Michigan
The entries come from a sample that favours hits as a whole.
Dicer processing: inhibitors of Dicer pre-microRNA processing, primary screen, biochemical, cat-ELCCA, chemiluminescence. AID 1347074, 2019. z-score at 25 µM. cat-ELCCA pre-miR-21 Dicer processing; hits give high values. 6% of 47,000 active. Endoribonuclease Dicer (Homo sapiens), Q9UPY3; in the data active means z-score above about 3, passing the limit was not always enough;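 further: plate controls were vehicle for no effect and no enzyme for full effect; higher signal means more uncleaved substrate so more Dicer inhibition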
Numbers without * were called inactive.

SMILES | Dicer processing
Cc1ccc2[nH]c(=O)cc(C(=O)OCC(=O)c3ccc(Br)cc3)c2c1 | -0.05
CCOC(=O)c1c(NC(=O)Nc2cc(OC)ccc2Cl)sc2c1CCN(C)C2 | 3.4*
O=C(NCC1CCCO1)C1Sc2nnc(-c3ccccc3)n2NC1c1ccc(Cl)cc1 (configuration not stated) | 1.7
Cc1nc(Nc2ccccc2)nc(=O)n1-c1ccccc1 | 1.5
CN(C)c1ccc(C2C3C(=O)N(Cc4ccccc4)C(=O)C3ON2c2ccccc2)cc1 (configuration not stated) | 3.3*
COC(=O)c1sc(N2C(=O)c3oc4ccccc4c(=O)c3C2c2cccc(Cl)c2)nc1C (configuration not stated) | 1.8
Cc1ccc(O)c(C(=O)NNC(=S)Nc2ccccc2C(F)(F)F)c1 | 5.4
CNC(=S)NNC(=O)c1ccccc1Cl | -0.28
COc1cccc(C2CC(=O)Nc3nc(N)[nH]c(=O)c32)c1 (configuration not stated) | -0.75
O=S(=O)(CCSc1nccc(-c2cccs2)n1)c1ccc(F)cc1 | 0.76
Clc1ccc(-c2csc(N/N=C\c3[nH]ncc3Br)n2)cc1 | 3
Cn1cc(/C(N)=N/O)c(=O)n(Cc2ccccc2)c1=O | 7*
CCCCC[C@H](O)/C=C/[C@@H]1[C@@H](C/C=C\CCCC(=O)O)[C@@H](O)C[C@H]1O (tested in a mixture with another compound) | -0.37
CC(=O)Nc1ccc(NC(=O)CC2(CC(=O)O)CCCC2)cc1 | 0.84
N=c1c2cnn(-c3ccccc3)c2ncn1NC(=S)Nc1ccc(Cl)cc1Cl | 26
CN(C)c1ccsc1C(=O)NNS(=O)(=O)c1cc(C(F)(F)F)cc(C(F)(F)F)c1 | 0.8
Oc1ccc(/C=N/NC(=S)NC2CC3CCC2C3)cc1 (configuration not stated) | 24*
Cc1ccc(C(C2=C(O)CC(C)(C)CC2=O)C2C(=O)CC(C)(C)CC2=O)o1 (configuration not stated) | -0.3
Cn1nc(C(F)(F)F)cc1OC(=O)c1ccccc1Cl | -0.32
Cc1ccc(C(=O)N2CCN(C(=O)CSc3nnc(N)s3)C2)cc1 | -0.88
Cn1c(=O)c2c(nc(-n3ccnc3)n2Cc2ccc(F)cc2)n(C)c1=O | 1.4
CCOC(=O)/C(C#N)=C1\SCC(C)(O)N1c1c(F)cccc1F (configuration not stated) | -0.2
O=C1CC(c2ccccc2)CC2=C1C(c1ccco1)n1ncnc1N2 (configuration not stated) | 3.9*
O=c1c2cnn(-c3ccccc3)c2nnn1/N=C/c1ccc(OCc2ccccc2)cc1 | -1.1
O=C1C2C3c4ccccc4C(c4ccccc43)C2C(=O)N1Cc1ccccc1 (configuration not stated) | 2.8
SMILES | Dicer processing
NC(=S)N/N=C/c1cn(-c2ccccc2)nc1-c1ccc(Cl)cc1 | -1.1
CC(C#N)Oc1ccc(Cl)cc1Cl (configuration not stated) | 1.5
Cn1cc(Br)c(-c2cccc(N3C(=O)CC(C)(C)CC3=O)c2)n1 | -0.35
COc1ccc(C2C3=C(CCCC3=O)N=C3c4ccccc4C(=O)C32)cc1 (configuration not stated) | 8.7*
O=C(Oc1ccc(Cl)c2cccnc12)c1cccnc1 | 3.5*
O=C(Nc1nc2c(s1)CCc1ccccc1-2)c1ccc(F)c(Cl)c1 | 3.7*
CCOCCOC(=O)C1=C(C)NC2=C(C(=O)CCC2)C1c1ccc(C(=O)OC)cc1 (configuration not stated) | 4.8*
CS(=O)(=O)c1ccc2nc(NC(=O)Cc3ccc(Br)cc3)sc2c1 | 5.3*
Cc1coc(C)c1C(=O)CC1(O)C(=O)N(Cc2ccccc2)c2ccc(Br)cc21 (configuration not stated) | 3.8*
COCCOC(=O)C1=C(C)NC2=C(C(=O)CC(C)(C)C2)C1c1ccc(C(C)C)cc1 (configuration not stated) | -1.1
COc1ccccc1N1CCN(S(=O)(=O)c2ccccc2)CC1 | 0.58
CCCCCCSC1=C(C#N)C(c2ccccc2C)C(C(=O)OC)C(=O)N1 (configuration not stated) | -2.5
COc1cccc(-c2cc(C(F)(F)F)n3nc(N)nc3n2)c1 | 0.15
CC1CN(C(=O)CSc2nc(-c3ccco3)cc(C(F)(F)F)n2)CC(C)O1 (configuration not stated) | 0.95
C#CCSc1ncc(-c2ccc(Cl)cc2)[nH]1 | 1.2
Cc1ccc2nc3sc(C(=O)O)cc3cc2c1 | 0.3
CCOC(=O)C1=C(C)Nc2nc3ccccc3n2C1c1ccccc1C (configuration not stated) | 0.04
CCOC(=O)NNC(=S)Nc1ccc(Cl)cc1 | -1.9
C=CCNC(=S)SCCN | -1.8
C(=N\Nc1c2c(nc3ncnn13)CCC2)/c1cccs1 | 1.4
COc1ccc(-c2nnc3c4ccccc4c(C)nn23)cc1S(=O)(=O)N1CCCC1 | 5.5*
COc1ccc(-c2c(C)oc3cc(O)cc(O)c3c2=O)cc1OC | 2
CSC(N)=Nc1csc(C(F)(F)F)c1-c1ccccc1 | 1.6
COc1cccc2c1OC(c1cccnc1)N1N=C(c3cc(Cl)ccc3O)CC21 (configuration not stated) | 1.1
CN(C)c1ccc(NS(=O)(=O)c2ccc(-c3csnn3)cc2)cc1 | 7*
SMILES | Dicer processing
CCCC1c2ccsc2CCN1C(=O)c1ccc(Cl)cc1 (configuration not stated) | -0.86
Cc1cc2c(cc1C)CSC(C)(c1ccccc1)SC2 | 0.16
O=C(CSc1nc2ccccc2nc1N1CCOCC1)Nc1cccc(Br)c1 | 3.2*
Cc1ccc(C2SCC(=O)N2c2ccc3ccccc3c2)cc1 (configuration not stated) | -0.71
O=C(NCc1csc2ccccc12)C1CC1 | 1.8
COC1=CC(=C2C=CC(=[N+](C)C)C=C2)Oc2ccccc21 | 1.4
Cn1cc([N+](=O)[O-])c(C(=O)Nc2cccc(Br)c2)n1 | 1.5
O=C(NC(=S)NNc1ncc(C(F)(F)F)cc1Cl)c1ccccc1 | -2.2
CN1CCCN(C(=S)NCCCN2CCOCC2)CC1 | -0.38
Cn1nc(C(F)(F)C(F)F)cc1-c1ccccc1O | 5.3*
O=[N+]([O-])c1ccc(Oc2c(Cl)cc(S(=O)(=O)N3CCCCC3)cc2Cl)cc1 | -0.66
COc1ccc(C2=NN3C(C2)c2cc(Cl)ccc2OC3c2ccncc2)cc1 (configuration not stated) | 9.1*
COc1ccc(Br)cc1CNc1cc(C)cc(C)c1 | 3.6*
CCCSc1[nH]c2cc(OC)c(OC)cc2c1[N+](=O)[O-] | -1.2
CCCCn1c(NCc2ccccn2)nc2ccccc21 | 1.2
CCOC(=O)N1CCC(N2CCCC(C(=O)N3CCCC3)C2)CC1 (configuration not stated) | 0.17
Cc1ccc(C2C3=C(CC(C)(C)CC3=O)Nc3ncnn32)cc1 (configuration not stated) | 1.1
N#Cc1cccc(N=Nc2c(O)ccc3ccccc23)c1 | 1.5
O=C(Nc1c(-c2ccccc2)nc2ccccn12)c1ccco1 | 4.9*
COc1ccc(Cn2c(=O)oc3ccccc32)cc1OC | -0.24
c1ccc(-c2nc(NCCCN3CCOCC3)c3ccccc3n2)cc1 | 2
Cc1ccc(-c2noc(COc3ccc(Cl)cc3)n2)cc1 | 6.9
CSc1ccc(/C=C/c2nc3n(n2)C=COc2ccccc2-3)cc1 | 1.1
O=C(O)C12CC3CC(C1)CC(c1ccc([N+](=O)[O-])cc1)(C3)C2 | -2.1
